The campaign covered roughly 5,500 compounds. About 2,000 (36%) were called active. Roughly 18% stayed inconclusive and do not appear here. Cut-off read from the data, not from the text of the source: active = normalized growth mostly below about 0.91 (no sharp cut-off); inconclusive = no clear call, values can overlap the other calls; inactive = mostly above about 0.92. This is one part of the list.
Assay: chemical genetic growth profiling, strain panel (AID 1159580);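 note: tested at 20 µM; growth read once vehicle control cultures reached saturation at 30 °C; 1 = growth at the plate median or of vehicle wells; lower values mean less growth of the strain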
Conditions: S. cerevisiae deletion strains, growth OD

Measured: normalized growth

CC1(C)C(=O)CC[C@@]2(C)C1C[C@@H](O)[C@@]1(C)C3=CC(=O)O[C@@H](c4ccoc4)[C@]3(C)CCC21 (stereo partly drawn)
inactive: locus YAL021C, strain ccr4, stronger effect = lower value 1.02 | locus YAL026C, strain drs2, stronger effect = lower value 1.02 | locus YAL030W, strain snc1, stronger effect = lower value 1.02 | locus YBL061C, strain skt5, stronger effect = lower value 1.03 | locus YBR009C, strain hhf1, stronger effect = lower value 1.01 | locus YBR021W, strain FUR4, stronger effect = lower value 0.967 | locus YBR023C, strain chs3, stronger effect = lower value 1.02 | locus YBR171W, strain sec66, stronger effect = lower value 1.04 | locus YBR229C, strain ROT2, stronger effect = lower value 1.01 | locus YBR231C, strain swc5, stronger effect = lower value 1.01 | locus YBR279W, strain paf1, stronger effect = lower value 1.01 | locus YCL011C, strain gbp2, stronger effect = lower value 1.02 | locus YCL016C, strain dcc1, stronger effect = lower value 1.02 | locus YCL029C, strain bik1, stronger effect = lower value 0.999 | locus YCL069W, strain vba3, stronger effect = lower value 1.02 | locus YCR088W, strain abp1, stronger effect = lower value 1.02 | locus YDL005C, strain med2, stronger effect = lower value 1.05 | locus YDL035C, strain GPR1, stronger effect = lower value 1.01 | locus YDL040C, strain nat1, stronger effect = lower value 1.02 | locus YDL074C, strain BRE1, stronger effect = lower value 1.01 | locus YDL101C, strain DUN1, stronger effect = lower value 1.03 | locus YDL134C, strain PPH21, stronger effect = lower value 1.03 | locus YDL185W, strain tfp1, stronger effect = lower value 1.02 | locus YDL192W, strain arf1, stronger effect = lower value 0.987 | locus YDR001C, strain nth1, stronger effect = lower value 1.03 | locus YDR069C, strain doa4, stronger effect = lower value 1.01 | locus YDR101C, strain arx1, stronger effect = lower value 0.963 | locus YDR137W, strain rgp1, stronger effect = lower value 1.05 | locus YDR159W, strain sac3, stronger effect = lower value 1.05 | locus YDR162C, strain NBP2, stronger effect = lower value 1.01 | locus YDR195W, strain ref2 0.982 | locus YDR297W, strain sur2, stronger effect = lower value 1.02 | locus YDR318W, strain mcm21, stronger effect = lower value 1.01 | locus YDR334W, strain swr1, stronger effect = lower value 1.02 | locus YDR335W, strain msn5, stronger effect = lower value 1.01 | locus YDR388W, stronger effect = lower value 1 | locus YDR392W, strain spt3, stronger effect = lower value 1.03 | locus YDR502C, strain sam2, stronger effect = lower value 1.02 | locus YEL003W, strain gim4, stronger effect = lower value 1.02 | locus YEL037C, strain rad23, stronger effect = lower value 1.02 | locus YEL061C, strain CIN8 (second series), stronger effect = lower value 1.03 | locus YEL061C, strain CIN8, stronger effect = lower value 1 | locus YER015W, strain faa2, stronger effect = lower value 1.01 | locus YER016W, strain bim1, stronger effect = lower value 1.03 | locus YER110C, stronger effect = lower value 1 | locus YER111C, strain swi4, stronger effect = lower value 1.02 | locus YER155C, strain BEM2 (second series), stronger effect = lower value 1.03 | locus YER155C, strain BEM2, stronger effect = lower value 0.997 | locus YER167W, strain BCK2, stronger effect = lower value 0.989 | locus YFR010W, strain ubp6, stronger effect = lower value 1.01 | locus YGL078C, strain dbp3, stronger effect = lower value 1.03 | locus YGL086W, strain mad1, stronger effect = lower value 0.998 | locus YGL167C, strain pmr1, stronger effect = lower value 1.04 | locus YGL173C, strain kem1, stronger effect = lower value 1.03 | locus YGL227W, strain vid30, stronger effect = lower value 1.03 | locus YGL240W, strain doc1, stronger effect = lower value 1.02 | locus YGL248W, strain PDE1, stronger effect = lower value 1.03 | locus YGL253W, strain hxk2, stronger effect = lower value 1.01 | locus YGR135W, strain pre9, stronger effect = lower value 1.06 | locus YGR252W, strain gcn5, stronger effect = lower value 1 | locus YHR013C, strain ard1, stronger effect = lower value 1.03 | locus YHR027C, strain rpn1, stronger effect = lower value 1.02 | locus YHR079C, strain IRE1 (second series), stronger effect = lower value 0.998 | locus YHR094C, strain hxt1, stronger effect = lower value 0.991 | locus YHR129C, strain ARP1, stronger effect = lower value 1.01 | locus YHR142W, strain chs7, stronger effect = lower value 1.04 | locus YHR200W, strain rpn10, stronger effect = lower value 1 | locus YIL066C, strain RNR3, stronger effect = lower value 1 | locus YIL073C, strain SPO22, stronger effect = lower value 0.977 | locus YIL125W, strain kgd1, stronger effect = lower value 0.984 | locus YIR030C, strain dcg1, stronger effect = lower value 0.999 | locus YJL092W, strain hpr5, stronger effect = lower value 1.03 | locus YJL095W, strain BCK1 (second series), stronger effect = lower value 1.01 | locus YJL095W, strain BCK1, stronger effect = lower value 1.04 | locus YJL115W, strain asf1, stronger effect = lower value 1.04 | locus YJL129C, strain trk1, stronger effect = lower value 1.02 | locus YJL134W, strain LCB3, stronger effect = lower value 1 | locus YJL154C, strain vps35, stronger effect = lower value 1.02 | locus YJL164C, strain tpk1, stronger effect = lower value 1.02 | locus YJL166W, strain qcr8, stronger effect = lower value 1.02 | locus YJL168C, strain set2, stronger effect = lower value 1 | locus YJL187C, strain SWE1 (second series), stronger effect = lower value 1.04 | locus YJL187C, strain SWE1, stronger effect = lower value 1.02 | locus YKL009W, strain mrt4, stronger effect = lower value 1.02 | locus YKL068W, stronger effect = lower value 1 | locus YKL085W, strain MDH1 (second series), stronger effect = lower value 0.993 | locus YKL085W, strain MDH1, stronger effect = lower value 0.993 | locus YKL160W, strain elf1, stronger effect = lower value 1.02 | locus YKR001C, strain vps1, stronger effect = lower value 0.975 | locus YKR026C, strain gcn3, stronger effect = lower value 1.02 | locus YKR091W, strain srl3, stronger effect = lower value 1.03 | locus YLL001W, strain dnm1, stronger effect = lower value 1.03 | locus YLL026W, stronger effect = lower value 1.02 | locus YLL041C, strain sdh2, stronger effect = lower value 1 | locus YLR027C, strain aat2, stronger effect = lower value 1.02 | locus YLR039C, strain RIC1, stronger effect = lower value 1.05 | locus YLR058C, strain SHM2, stronger effect = lower value 1.01 | locus YLR102C, strain apc9, stronger effect = lower value 1.01 | locus YLR221C, strain rsa3, stronger effect = lower value 1.05 | locus YLR258W, strain gsy2, stronger effect = lower value 1.01 | locus YLR262C, strain YPT6 (second series), stronger effect = lower value 1.06 | locus YLR268W, strain sec22, stronger effect = lower value 0.976 | locus YLR320W, strain mms22, stronger effect = lower value 1.03 | locus YLR330W, strain CHS5, stronger effect = lower value 1 | locus YLR342W, strain FKS1, stronger effect = lower value 1.02 | locus YLR357W, strain rsc2, stronger effect = lower value 1.02 | locus YLR370C, strain arc18, stronger effect = lower value 1.02 | locus YLR371W, strain rom2, stronger effect = lower value 0.957 | locus YLR384C, strain iki3, stronger effect = lower value 1.03 | locus YLR418C, strain cdc73, stronger effect = lower value 1.05 | locus YML016C, strain PPZ1, stronger effect = lower value 1.01 | locus YML032C, strain rad52, stronger effect = lower value 0.987 | locus YML120C, strain ndi1, stronger effect = lower value 1.01 | locus YML124C, strain tub3, stronger effect = lower value 0.998 | locus YMR058W, strain fet3, stronger effect = lower value 1.01 | locus YMR078C, strain ctf18, stronger effect = lower value 1.01 | locus YMR125W, strain sto1, stronger effect = lower value 1.04 | locus YMR129W, stronger effect = lower value 1.03 | locus YMR205C, strain PFK2, stronger effect = lower value 1.05 | locus YMR223W, strain ubp8, stronger effect = lower value 1 | locus YMR231W, strain pep5, stronger effect = lower value 1.02 | locus YMR307W, strain GAS1, stronger effect = lower value 0.91 | locus YNL067W, strain RPL9B, stronger effect = lower value 1.04 | locus YNL071W, strain lat1, stronger effect = lower value 1.02 | locus YNL128W, strain TEP1, stronger effect = lower value 1.01 | locus YNL153C, strain GIM3, stronger effect = lower value 1.04 | locus YNL209W, strain ssb2, stronger effect = lower value 1.03 | locus YNL233W, strain BNI4, stronger effect = lower value 1.03 | locus YNL248C, strain rpa49, stronger effect = lower value 1.03 | locus YNL250W, strain rad50, stronger effect = lower value 1.03 | locus YNL271C, strain bni1, stronger effect = lower value 0.999 | locus YNL298W, strain CLA4, stronger effect = lower value 0.997 | locus YNL307C, strain MCK1, stronger effect = lower value 1.01 | locus YNL322C, strain KRE1 (second series), stronger effect = lower value 1.03 | locus YNR049C, strain mso1, stronger effect = lower value 1.02 | locus YNR052C, strain pop2, stronger effect = lower value 1.04 | locus YOL012C, strain htz1 0.777 | locus YOL147C, strain pex11, stronger effect = lower value 0.991 | locus YOR001W, strain rrp6, stronger effect = lower value 1.03 | locus YOR061W, strain CKA2, stronger effect = lower value 1.01 | locus YOR069W, strain VPS5, stronger effect = lower value 1.01 | locus YOR070C, strain gyp1, stronger effect = lower value 1.02 | locus YOR080W, strain dia2, stronger effect = lower value 1.02 | locus YOR083W, strain WHI5, stronger effect = lower value 1.02 | locus YOR106W, strain vam3, stronger effect = lower value 1.05 | locus YOR136W, strain idh2, stronger effect = lower value 1.01 | locus YOR144C, strain elg1, stronger effect = lower value 0.997 | locus YOR184W, strain ser1, stronger effect = lower value 0.967 | locus YOR265W, strain rbl2, stronger effect = lower value 1.03 | locus YOR270C, strain vph1, stronger effect = lower value 1.04 | locus YOR290C, strain snf2, stronger effect = lower value 1.03 | locus YOR316C, strain cot1, stronger effect = lower value 1.01 | locus YPL051W, strain arl3, stronger effect = lower value 1.03 | locus YPL055C, strain LGE1, stronger effect = lower value 1.01 | locus YPL078C, strain atp4, stronger effect = lower value 1 | locus YPL106C, strain sse1, stronger effect = lower value 1.02 | locus YPL240C, strain hsp82, stronger effect = lower value 1.01 | locus YPL241C, strain CIN2, stronger effect = lower value 0.996 | locus YPR119W, strain clb2, stronger effect = lower value 0.995 | locus YPR141C, strain kar3, stronger effect = lower value 0.99 | locus YPR163C, strain tif3, stronger effect = lower value 0.992 | locus YPR167C, strain met16, stronger effect = lower value 1.01 | strain wtn01, stronger effect = lower value 0.965

Source: PubChem BioAssay AID1159580 (chemical genetic matrix, 2015)
